Assay [1] in a line: qHTS of pediatric cancer cell lines to identify multiple opportunities for drug repurposing: Primary screen for Rh41 cells (AID 1347108). Also: nearly all actives have a fitted effect of over 70% in size. Also: potency is read from the fitted curve at half-maximal effect. The essentials: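 CRCs from 8- or 11-point titrations (lowest final 0.59 nM NPC, 0.78 nM MIPE). Cell viability: CellTiter-Glo after 48 h incubation, 15 min room-temperature development, luminescence imaging.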
Assay [2] is described as follows: qHTS of pediatric cancer cell lines to identify multiple opportunities for drug repurposing: Confirmatory screen for NB1643 cells (AID 1347109). Also: nearly all actives have a fitted effect of over 45% in size. Also: potency is read from the fitted curve at half-maximal effect. In outline: (§1)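 Cells (500-1,000/well) rested 5 h, then received compounds for 48 h; metabolically active cells were measured by CellTiter-Glo luminescence. Final concentrations spanned up to 46 µM (MIPE, 11-point) or 0.59 nM-46 µM (NPC, 8-point) in primary screens, 11-point in follow-ups.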
(Quantitative high-throughput screening tests each substance at several concentrations.)

Assay [3] can be described thus: qHTS of pediatric cancer cell lines to identify multiple opportunities for drug repurposing: Confirmatory screen for SK-N-MC cells (AID 1347111).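 Also: potency is read from the fitted curve at half-maximal effect; cells exposed to compound for 48 h before the readout; nearly all actives have a fitted effect of over 70% in size.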 The essentials: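 Seed 500-1,000 cells/well; rest 5 h at 37 degrees C. Pin-transfer compounds, 11-point titration. Incubate 48 h. Add CellTiter-Glo, 15 min RT, read luminescence.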
Assay [4] can be described thus: qHTS of pediatric cancer cell lines to identify multiple opportunities for drug repurposing: Confirmatory screen for LAN-5 cells (AID 1347113). Also: nearly all actives have a fitted effect of over 65% in size. Also: potency is read from the fitted curve at half-maximal effect. In outline: as §1
Assay [5] can be described thus: qHTS of pediatric cancer cell lines to identify multiple opportunities for drug repurposing: Confirmatory screen for DAOY cells (AID 1347114). Also: nearly all actives have a fitted effect of over 65% in size. Also: potency is read from the fitted curve at half-maximal effect. The essentials:
(§2)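 Viability measured as metabolically active cells via CellTiter-Glo luminescence following 48 hours of compound exposure, 11-point dilutions in confirmatory testing. 500-1,000 cells/well plated 5 hours before dosing; controls were DMSO and 2.3 µM bortezomib.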

Assay [6] is described as follows: qHTS of pediatric cancer cell lines to identify multiple opportunities for drug repurposing: Confirmatory screen for BT-37 cells (AID 1347117). Also: nearly all actives have a fitted effect of over 55% in size. Also: potency is read from the fitted curve at half-maximal effect. In outline:
as §1

Assay [7] can be described thus: qHTS of pediatric cancer cell lines to identify multiple opportunities for drug repurposing: Confirmatory screen for TC32 cells (AID 1347118).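 Also: cells exposed to compound for 48 h before the read; nearly all actives have a fitted effect of over 65% in size.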 Also: potency is read from the fitted curve at half-maximal effect. The essentials:
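qHTS, TC32, 48 h drug treatment, CellTiter-Glo luminescence as a proxy for metabolically active cells; primary top concentration 46 µM (MIPE 11-pt, NPC 8-pt); confirmatory 11-pt.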

A short description of assay [8]: qHTS of pediatric cancer cell lines to identify multiple opportunities for drug repurposing: Confirmatory screen for MG 63 (6-TG R) cells (AID 1347119). Also: nearly all actives have a fitted effect of over 55% in size. Also: potency is read from the fitted curve at half-maximal effect. The essentials:
as §1

The nature of assay [9]: qHTS of pediatric cancer cell lines to identify multiple opportunities for drug repurposing: Confirmatory screen for control Hh wild type fibroblast cells (AID 1347121). Also: nearly all actives have a fitted effect of over 70% in size. Also: potency is read from the fitted curve at half-maximal effect. The essentials: as §1
The nature of assay [10]: qHTS of pediatric cancer cell lines to identify multiple opportunities for drug repurposing: Confirmatory screen for Rh41 cells (AID 1347123). Also: nearly all actives have a fitted effect of over 60% in size. Also: potency is read from the fitted curve at half-maximal effect. In outline:
as §1

Assay [11] in a line: qHTS of pediatric cancer cell lines to identify multiple opportunities for drug repurposing: Confirmatory screen for Rh18 cells (AID 1347125). Also: nearly all actives have a fitted effect of over 55% in size. Also: potency is read from the fitted curve at half-maximal effect. The essentials:
as §1

Assay [12] in a line: qHTS of pediatric cancer cell lines to identify multiple opportunities for drug repurposing: Confirmatory screen for Rh30 cells (AID 1347126). Also: nearly all actives have a fitted effect of over 55% in size. Also: potency is read from the fitted curve at half-maximal effect. In outline: as §1
Assay [13] is described as follows: qHTS of pediatric cancer cell lines to identify multiple opportunities for drug repurposing: Confirmatory screen for Saos-2 cells (AID 1347127). Also: nearly all actives have a fitted effect of over 60% in size. Also: potency is read from the fitted curve at half-maximal effect. In outline:
as §1

Assay [14] can be described thus: qHTS of pediatric cancer cell lines to identify multiple opportunities for drug repurposing: Confirmatory screen for A673 cells (AID 1347110).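 Also: potency is read from the fitted curve at half-maximal effect; cells exposed to compound for 48 h before the viability read; nearly all actives have a fitted effect of over 65% in size.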 The essentials:
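Viability was read as ATP luminescence (CellTiter-Glo) after 48 h of compound exposure at 37 C in A673 cells seeded at 500-1,000/well. Titrations reached 46 uM final, with 11 points in the confirmatory screen. Concentration-response curves were fitted directly.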

Assay [15] can be described thus: qHTS of pediatric cancer cell lines to identify multiple opportunities for drug repurposing: Confirmatory screen for NB-EBc1 cells (AID 1347115).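 Also: cells exposed to compound for 48 h before the viability read; nearly all actives have a fitted effect of over 45% in size.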 Also: potency is read from the fitted curve at half-maximal effect. The essentials: as §1
Assay [16] can be described thus: qHTS of pediatric cancer cell lines to identify multiple opportunities for drug repurposing: Confirmatory screen for SJ-GBM2 cells (AID 1347116). Also: nearly all actives have a fitted effect of over 60% in size. In outline: as §2
Assay [17] in a line: qHTS of pediatric cancer cell lines to identify multiple opportunities for drug repurposing: Confirmatory screen for RD cells (AID 1347124). Also: potency is read from the fitted curve at half-maximal effect. In outline: as §1
Assay [18] in a line: qHTS of pediatric cancer cell lines to identify multiple opportunities for drug repurposing: Confirmatory screen for BT-12 cells (AID 1347112). Also: nearly all actives have a fitted effect of over 55% in size. The essentials: as §1
The nature of assay [19]: qHTS of pediatric cancer cell lines to identify multiple opportunities for drug repurposing: Confirmatory screen for U-2 OS cells (AID 1347122). In outline:
as §1

These results are taken from PubChem BioAssay (NCATS).

Records with an inconclusive call do not appear. The source made the active and inactive calls. Calls follow the shape of the dose curve; as a rule, active = well fitted curve in the direction sought with a large enough effect; inconclusive = small, poorly fitted or top-dose-only effect, or another doubt; inactive = no such curve, though single readings can be large; an effect the other way counts as inactive or inconclusive.

As for `CO[C@H]1O[C@@H]2O[C@@]3(C)CC[C@@H]4[C@@H](C)CC[C@@H]([C@H]1C)[C@@]24OO3`, the Potency result in assay [1] was “inactive”.
For the compound `COc1ccc2c(c1)c(C1=C(c3c[nH]c4ccccc34)C(=O)NC1=O)cn2CCCN(C)C`, the Potency in [2] was 20.8 µM (active); in assay [3], 8.27 µM (active); in assay [4], 16.5 µM (active); in assay [5], 23.3 µM (active); in assay [6], 23.3 µM (active); in [7], 23.3 µM (active). Besides, the Potency in [10] was 20.8 µM (active); in [12], 2.33 µM (active). Also, the Potency entry in assay [8], in assay [9], in [11] and in assay [13] was “inactive” in each case.
As for `O=C(c1ccc(F)c(F)c1Nc1ccc(I)cc1F)N1CC(O)([C@H]2CCCCN2)C1`, the Potency in [1] is 18.7 µM (active); in assay [14], 26.1 µM (active); in assay [10], 14.7 µM (active). Besides, the Potency result in assay [15], in [16] and in [9] was “inactive” throughout.
On to `O=C1NC(=O)C(c2cnc3ccccn23)=C1c1cn2c3c(cccc13)CN(C(=O)N1CCOCC1)CC2`, for which the Potency in [3] is 14.7 µM (active); in [15], 2.93 µM (active); in [6], 16.5 µM (active); in assay [7], 4.65 µM (active); in [10], 0.0185 µM (active). Moreover, the Potency result in assay [9], in [17], in assay [11], in [12] and in assay [13] was “inactive” each time.
As to `CC(C)CN(C[C@H](O)[C@H](Cc1ccccc1)NC(=O)O[C@H]1CCOC1)S(=O)(=O)c1ccc(N)cc1`, the Potency entry in assay [2], in [18], in [4], in assay [5], in assay [16] and in assay [6] was “inactive” throughout. Further, the Potency entry in assay [9], in assay [10], in [17], in assay [11], in assay [12] and in [13] was “inactive” in each case. The Potency in assay [8] was 8.27 µM (active).
Regarding `Cc1nn(Cc2ccccc2Cl)c(C)c1CN(C)CC(O)COc1ccc(Cl)cc1` (stereo not given), the results for the Potency in assay [1] and in assay [5] were 18.7 µM (active) and 23.3 µM (active), respectively. For the same compound, the Potency result in assay [15], in assay [16] and in assay [9] was “inactive” in each case.
Regarding `OCCn1cc(-c2ccc3c(c2)CCC3=NO)c(-c2ccncc2)n1`, the Potency result in assay [1], in assay [2], in assay [18], in [5], in [15] and in assay [6] was “inactive” in each case. For the same compound, the Potency result in [7], in assay [8], in assay [9] and in assay [11] was “inactive” in each case. Besides, the Potency in assay [17] is 8.51 µM (active).
For `CC(C)C[C@@H](C(=O)N[C@H](C(=O)OC1CCCC1)c1ccccc1)[C@H](O)C(=O)NO`, the Potency in assay [2] is 20.8 µM (active); in [3], 20.8 µM (active); in assay [5] it was 18.5 µM (active); in [7], 23.3 µM (active); in assay [8] it was 20.8 µM (active); in [10], 11.7 µM (active). Also, the Potency in assay [13] was 5.85 µM (active). Moreover, the Potency entry in assay [18], in assay [15], in assay [9] and in assay [11] was “inactive” each time.
On to `CC1(C)CC(=O)c2c(C(F)(F)F)nn(-c3ccc(C(N)=O)c(NC4CCC(O)CC4)c3)c2C1` (stereo not given), for which the Potency was 0.296 µM (active) in [1]; 0.165 µM (active) in [2]; 0.147 µM (active) in [14]; 0.165 µM (active) in assay [3]; 0.185 µM (active) in [4]; 0.261 µM (active) in assay [15]. Moreover, the Potency in assay [6] was 0.104 µM (active); in assay [7] it was 0.165 µM (active); in assay [19], 0.185 µM (active); in [10], 0.369 µM (active); in assay [11], 0.261 µM (active); in [12], 0.369 µM (active). Besides, the Potency entry in assay [18] and in assay [5] was “inactive” in each case.
Regarding `C[C@@]1(C(=O)Nc2ccc(F)nc2)CCCN1c1nc(Nc2cc(C3CC3)[nH]n2)c2cccn2n1`, the Potency is 0.0743 µM (active) in assay [1]; 0.293 µM (active) in [2]; 0.465 µM (active) in [14]; 0.147 µM (active) in assay [4]; 1.47 µM (active) in assay [15]; 2.93 µM (active) in assay [6]. Besides, the Potency in assay [7] was 0.233 µM (active); in assay [8], 0.104 µM (active); in assay [9], 14.7 µM (active); in assay [10], 0.208 µM (active); in assay [11], 7.37 µM (active); in assay [13] it was 1.85 µM (active).
